Data published in PubChem BioAssay (NCATS).
Records with an inconclusive call do not appear. Activity calls are given as the source filed them. Unless noted, the call rests on the fitted dose curve.

Key:
[1] = qHTS for Inhibitors of the Functional Ribonucleoprotein Complex (vRNP) of Lassa (LASV) Arenavirus: LASV Primary Screen - GLuc reporter signal (AID 1347082; calls by dose curve; tested in HEK293 reporter line; further: nearly all actives have a fitted effect of over 60% in size)
[2] = qHTS for Inhibitors of the Functional Ribonucleoprotein Complex (vRNP) of Lassa (LASV) Arenavirus: Viability assay - alamar blue signal for LASV Primary Screen (AID 1347083; calls by dose curve; tested in HEK293 reporter line; further: nearly all actives have a fitted effect of over 80% in size)
[3] = qHTS for Inhibitors of the Functional Ribonucleoprotein Complex (vRNP) of Lymphocytic Choriomeningitis Arenaviruses (LCMV): Viability assay - alamar blue signal for LCMV Primary Screen (AID 1347085; calls by dose curve; tested in HEK293 reporter line; further: nearly all actives have a fitted effect of over 80% in size)
[4] = target: Nucleoprotein (Lymphocytic choriomeningitis virus (strain Armstrong)) (UniProt P09992); assay: qHTS for Inhibitors of the Functional Ribonucleoprotein Complex (vRNP) of Lymphocytic Choriomeningitis Arenaviruses (LCMV): LCMV Primary Screen - GLuc reporter signal (AID 1347086); further: nearly all actives have a fitted effect of over 70% in size
Sequence of Nucleoprotein (Lymphocytic choriomeningitis virus (strain Armstrong)) (P09992 whole entry, looked up): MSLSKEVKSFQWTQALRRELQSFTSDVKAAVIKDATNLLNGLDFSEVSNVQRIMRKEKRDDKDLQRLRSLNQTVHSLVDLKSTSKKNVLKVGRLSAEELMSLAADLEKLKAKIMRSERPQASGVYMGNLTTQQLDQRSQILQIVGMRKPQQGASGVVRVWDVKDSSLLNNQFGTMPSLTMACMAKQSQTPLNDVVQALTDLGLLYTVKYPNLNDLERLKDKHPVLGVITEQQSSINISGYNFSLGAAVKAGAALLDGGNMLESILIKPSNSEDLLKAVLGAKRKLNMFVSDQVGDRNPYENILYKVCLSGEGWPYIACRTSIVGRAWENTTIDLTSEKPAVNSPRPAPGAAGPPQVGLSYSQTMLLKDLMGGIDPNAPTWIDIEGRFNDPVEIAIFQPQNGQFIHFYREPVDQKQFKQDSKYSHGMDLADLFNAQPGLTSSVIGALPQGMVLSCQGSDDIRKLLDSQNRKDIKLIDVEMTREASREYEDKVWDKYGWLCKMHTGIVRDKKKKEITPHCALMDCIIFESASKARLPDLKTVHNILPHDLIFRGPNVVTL

Measured: Potency
Further: series mostly up to about 57 µM.

CC(C)(C)c1ccc(O)cc1
inactive: all assays above

CC(C)NCC(O)c1cc(O)cc(O)c1 (stereo unspecified)
inactive: all assays above

CCCNC(C)C(=O)Nc1ccccc1C (stereo unspecified)
inactive: all assays above

CCCCCCCCCCCCCCCCCC(=O)O
inactive: all assays above

CC(C)C[C@H]1C(=O)N2CCC[C@H]2[C@]2(O)O[C@](NC(=O)[C@@H]3C=C4c5cccc6[nH]c(Br)c(c56)C[C@H]4N(C)C3)(C(C)C)C(=O)N12
inactive: all assays above

CC1c2ccccc2CN1NC(=O)c1ccc(Cl)c(S(N)(=O)=O)c1 (stereo unspecified)
inactive: all assays above

Cc1oc(=O)oc1COC(=O)[C@@H]1N2C(=O)[C@@H](NC(=O)[C@H](N)c3ccccc3)[C@H]2SC1(C)C
inactive: all assays above

OC[C@H]1O[C@@H]2O[C@H]3[C@H](O)[C@@H](O)[C@@H](O[C@H]4[C@H](O)[C@@H](O)[C@@H](O[C@H]5[C@H](O)[C@@H](O)[C@@H](O[C@H]6[C@H](O)[C@@H](O)[C@@H](O[C@H]7[C@H](O)[C@@H](O)[C@@H](O[C@H]8[C@H](O)[C@@H](O)[C@@H](O[C@H]1[C@H](O)[C@H]2O)O[C@@H]8CO)O[C@@H]7CO)O[C@@H]6CO)O[C@@H]5CO)O[C@@H]4CO)O[C@@H]3CO
inactive: all assays above

CCCCCCCCCCCCCCCCCC(=O)OCC(O)CO (stereo unspecified)
inactive: all assays above
